# Laboratory results published in PubChem BioAssay (NCATS).
# Several values for one entry are separate records, joined by “and”; a condition that tells them apart may be missing. Equal values may be shown once. Inconclusive results are not listed. Activity calls are given as the source filed them. Unless noted, the call rests on the fitted dose curve; in most records, active means well fitted curve in the direction sought with a large enough effect; inconclusive means small, poorly fitted or top-dose-only effect, or another doubt; inactive means no such curve, though single readings can be large; an effect the other way counts as inactive or inconclusive.
# How the values were obtained:
# [1] = qHTS for small molecule inhibitors of Yes1 kinase: Counter Assay (AID 686950); details: series mostly up to 76.9 µM;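 further: no kinase present so only ADP-Glo detection of a fixed ADP amount is tested; luminescence from ADP-Glo reporting ADP in a fixed ATP and ADP mixture; 0% = DMSO wells with ATP plus ADP and -100% = ATP-only wells without ADP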
# How it was run: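 No kinase present; 0.08 mM ATP + 0.02 mM ADP in 50 mM Tris pH 7.5, 10 mM MgCl2, 150 mM NaCl, 1 mM DTT; 20 min compound preincubation, 60 min RT, ADP-Glo luminescence, normalized to ATP/ADP (max) and ATP-only (min).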
# [2] = qHTS Assay for Identifying Gametocytocidal Compounds (AID 743244);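 further: on the % scale 0 is the no-effect control and ±100 the full control effect; actives lower the fluorescent signal which means gametocytes are killed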; details: P. falciparum 3D7 stage III-V gametocytes, alamarBlue, 72 h; max response: stronger effect = lower value
# How it was run: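 Viability read-out was resazurin reduction (alamarBlue, 24 h) measured at Ex 525/Em 598 nm. Beforehand, late-stage (III-V) 3D7 P. falciparum gametocytes at 20,000 cells/well were incubated with compound 72 h at 37C under 5% CO2.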
# [3] = qHTS profiling for inhibitors of Plasmodium falciparum (3D7) proliferation (AID 743322; call rule not given here;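 further: infected erythrocytes exposed to compound for 72 h before lysis; 100% = DMSO vehicle wells and 0% = 0.29 µM artemisinin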); details: P. falciparum 3D7 proliferation; at 28.7 µM (top of the series) unless noted
# How it was run: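 Parasite DNA was quantified by SYBR Green I fluorescence (ex 485, em 535 nm) after overnight lysis in saponin/Triton buffer at room temperature. Cultures at 0.3% parasitemia and 2.5% hematocrit were first exposed to compound for 72 h at 37 C; signals were normalised to artemisinin (0.29 uM) and vehicle wells.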
# [4] = qHTS profiling for inhibitors of Plasmodium falciparum (DD2) proliferation (AID 743323; call rule not given here); details: lower = more inhibition; at 28.7 µM (top of the series) unless noted
# How it was run: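 Parasite proliferation measured via DNA-dye fluorescence, as uninfected erythrocytes lack DNA. Cultures at 0.3% parasitemia and 2.5% hematocrit incubated 72 h with compound; signal scaled between vehicle and 0.29 uM artemisinin wells.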
# [5] = biological target: Tumor necrosis factor (Homo sapiens) (UniProt P01375); assay: qHTS assay to identify small molecules that stimulate Tumor Necrosis Factor-alpha (TNF-alpha) secretion (AID 651757; active means well fitted curve in the direction sought with a large enough effect in the signal ratio; the % refers to the signal ratio; further: 0% is about no effect); details: Human cells, HTRF 665/615 ratio; series mostly up to 92.2 µM
# How it was run: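 THP-1 cells, 3000/well; compound 17 hrs, 37 C; add cryptate/XL665 anti-TNF-alpha antibody pair; 3 hr RT; TR-FRET (HTRF) read of secreted TNF-alpha. Quantitative HTS format.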
# [6] = qHTS assay to identify small molecules that stimulate interleukin-8 (IL-8) secretion (AID 651758; active means well fitted activation curve with a large enough effect in the signal ratio; the % refers to the signal ratio; further: 0% is about no effect); details: HTRF ratio (665/615); series mostly up to 92.2 µM
# How it was run: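 Compounds are added to THP-1 cells (2000 per well) and left 16 hrs at 37 C. A labeled anti-IL-8 antibody pair is then added, and IL-8 secretion is measured by time-resolved FRET after 1-3 hrs at room temperature.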
# [7] = qHTS assay for environmental chemicals that activate the Aryl hydrocarbon Receptor (AhR) signaling pathway (AID 651777); details: 1A2-DRE human hepatoma cells, luciferase, 24 h; stronger effect = higher value; further: % of control where 0% means no effect; nearly all actives have a fitted effect of over 15% in size
# How it was run: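 Induction of CYP1A2 transcription through AhR is detected by luciferase in 1A2-DRE hepatoma cells. Compounds or DMSO act for 24 hr at 37 C before a 30 min One-Glo step at room temperature.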
# [8] = biological target: Peroxisome proliferator-activated receptor alpha (Homo sapiens) (UniProt Q07869); assay: qHTS assay for small molecule agonists of the peroxisome proliferator-activated receptor alpha (PPARalpha) signaling pathway (AID 651778); details: PathHunter PPARalpha complementation, chemiluminescence, 6 h; max response: stronger effect = higher value; further: potency means the concentration at half of the fitted maximal effect; on max response: % of control where 0% means no effect
# How it was run: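 Enzyme-fragment complementation assay in which ligand-bound PPARalpha translocates and forms an active enzyme that generates chemiluminescence. Cells were plated overnight, exposed to compound for 6 hr at 37 C, and then given detection reagent for 60 min at room temperature.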
# [9] = qHTS assay for small molecule agonists of the antioxidant response element (ARE) signaling pathway measured by Nrf2-dependant transcriptional activity (AID 720636; active means well fitted curve in the direction sought with a large enough effect in the repeat runs; an effect the other way counts as inactive or inconclusive;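 further: HepG2 cells with an ARE-driven luciferase reporter; % of control where 0% means no effect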); details: ARE-luc HepG2, Nrf2 luciferase reporter, 16 h; series mostly up to 92.4 µM
# How it was run: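 We exposed ARE-luc HepG2 cells, seeded in assay medium with 1% dialyzed FBS and allowed 6 hr to adhere, to test compounds overnight (16 hr, 37 C) before measuring luciferase with ONE-Glo.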
# [10] = qHTS assay for small molecule antagonists of the retinoid-related orphan receptor gamma (ROR-gamma) signaling pathway - cell viability counter screen (AID 720652; active means well fitted curve in the direction sought with a large enough effect in the repeat runs; an effect the other way counts as inactive or inconclusive;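 further: CHO reporter cells with doxycycline-induced ROR-gamma expression; compound exposure lasted 16 hr before ATP read; on the % scale 0 is the no-effect control and ±100 the full control effect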); details: RORgamma reporter cell line viability counter screen; series mostly up to 92.2 µM
# How it was run: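 CHO RORE-LUC/TET-ROR line, 1,000 cells/well, 37 C 5% CO2 5 hr; cpd or DMSO + doxycycline induction, 16 hr. CellTiter-Glo, 30 min RT, luminescence = ATP content.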
# [11] = qHTS assay for small molecule agonists of the antioxidant response element (ARE) signaling pathway measured by Nrf2-dependant transcriptional activity - cell viability counter screen (AID 720653; active means well fitted curve in the direction sought with a large enough effect in the repeat runs; an effect the other way counts as inactive or inconclusive; further: on the % scale 0 is the no-effect control and ±100 the full control effect); details: ARE-bla HepG2 viability, CellTiter-Glo ATP luminescence, 16 h; stronger effect = lower value
# How it was run: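 ARE-bla HepG2 cells treated with compounds for 16 h at 37C; this counter screen measures viability as intracellular ATP by CellTiter-Glo luminescence after 30 min at room temperature.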
# [12] = qHTS assay for cell viability of HEK293 cells (AID 743288); details: ATP luminescence (CellTiter-Glo), 18 h, stronger effect = lower value; further: on the % scale 0 is the no-effect control and ±100 the full control effect; nearly all actives have a fitted effect of over 50% in size
# How it was run: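 Quantitative high-throughput screen: compounds were pinned onto parental HEK293 cells (2,000 per well) after a minimum 5 h settling at 37 C, incubated 18 h at 37 C, and intracellular ATP measured by luciferase luminescence.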
# [13] = qHTS assay for cell viability of the p53RE-bla HCT-116 cell line (AID 743292); details: p53RE-bla HCT-116 viability, ATP luminescence, 16 h; series mostly up to 95 µM; further: on the % scale 0 is the no-effect control and ±100 the full control effect; nearly all actives have a fitted effect of over 55% in size
# How it was run: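 In this qHTS counter-screen, metabolically competent p53RE-bla HCT-116 cells were counted via their ATP content. Compounds were applied for 16 h at 37 C and luciferase-coupled luminescence was measured.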
# [14] = biological target: Nuclear receptor ROR-gamma (Homo sapiens) (UniProt P51449); assay: qHTS assay for small molecule antagonists of the retinoid-related orphan receptor gamma (ROR-gamma) signaling pathway (AID 651802); details: ROR-gamma antagonist cell reporter assay; series mostly up to 92.2 µM;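 further: CHO cells with doxycycline-induced ROR-gamma expression; luciferase reporter luminescence driven by ROR response element; on the % scale 0 is the no-effect control and ±100 the full control effect; nearly all actives have a fitted effect of over 60% in size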
# How it was run: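 Luciferase read-out: ONE-Glo luminescence after 30 min at room temperature, following 16hr doxycycline induction at 37C, 5% CO2 of CHO cells with TET-inducible ROR and RORE-LUC reporter; decreased luminescence = reduced reporter activity.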
# Chain of Peroxisome proliferator-activated receptor alpha (Homo sapiens) (Q07869 whole entry, looked up, the tested form may be a part): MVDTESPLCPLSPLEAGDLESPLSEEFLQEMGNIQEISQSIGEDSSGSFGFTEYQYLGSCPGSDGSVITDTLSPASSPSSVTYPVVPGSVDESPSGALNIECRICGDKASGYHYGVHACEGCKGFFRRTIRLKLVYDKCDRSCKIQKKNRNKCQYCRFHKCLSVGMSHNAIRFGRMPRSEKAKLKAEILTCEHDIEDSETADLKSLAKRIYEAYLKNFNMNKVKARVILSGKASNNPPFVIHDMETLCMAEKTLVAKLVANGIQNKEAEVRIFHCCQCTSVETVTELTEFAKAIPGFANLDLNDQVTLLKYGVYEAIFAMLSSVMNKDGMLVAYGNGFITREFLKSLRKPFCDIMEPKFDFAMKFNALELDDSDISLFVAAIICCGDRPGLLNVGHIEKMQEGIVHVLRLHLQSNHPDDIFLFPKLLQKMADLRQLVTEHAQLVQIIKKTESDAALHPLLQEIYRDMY
# Chain of Tumor necrosis factor (Homo sapiens) (P01375 whole entry, looked up): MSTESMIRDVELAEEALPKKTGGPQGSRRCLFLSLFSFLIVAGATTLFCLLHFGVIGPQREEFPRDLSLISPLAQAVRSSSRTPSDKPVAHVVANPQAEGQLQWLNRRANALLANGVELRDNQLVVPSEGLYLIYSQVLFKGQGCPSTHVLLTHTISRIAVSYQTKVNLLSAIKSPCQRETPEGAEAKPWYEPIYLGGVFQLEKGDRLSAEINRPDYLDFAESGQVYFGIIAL
# Chain of Nuclear receptor ROR-gamma (Homo sapiens) (P51449 whole entry, looked up): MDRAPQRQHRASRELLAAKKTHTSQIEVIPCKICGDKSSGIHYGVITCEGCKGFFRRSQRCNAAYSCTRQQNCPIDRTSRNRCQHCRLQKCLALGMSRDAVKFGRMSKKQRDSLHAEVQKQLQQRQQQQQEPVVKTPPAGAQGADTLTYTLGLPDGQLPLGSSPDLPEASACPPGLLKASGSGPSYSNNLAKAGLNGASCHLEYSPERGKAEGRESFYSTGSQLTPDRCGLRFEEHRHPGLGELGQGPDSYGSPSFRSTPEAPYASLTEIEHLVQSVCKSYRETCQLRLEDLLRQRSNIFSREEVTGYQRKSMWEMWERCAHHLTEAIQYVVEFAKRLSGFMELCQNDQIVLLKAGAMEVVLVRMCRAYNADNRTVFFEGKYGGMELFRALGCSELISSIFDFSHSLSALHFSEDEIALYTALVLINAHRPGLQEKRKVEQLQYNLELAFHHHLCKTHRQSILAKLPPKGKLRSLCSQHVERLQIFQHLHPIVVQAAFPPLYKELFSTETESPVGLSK
compound,measurement,setting,value
C[C@@H]1CCN(C(=O)CC#N)C[C@@H]1N(C)c1ncnc2[nH]ccc12,outcome,[1],inactive
same,max response,[2],9.63% (inactive)
same,remaining parasite growth % (stronger effect = lower value),[3],95.6%
same,"activity, percent of control",[4],99.8%
CCC[C@@H]1C[C@@H](C(=O)N[C@@H]([C@H]2O[C@H](SC)[C@H](OP(=O)(O)O)[C@@H](O)[C@H]2O)[C@H](C)Cl)N(C)C1,max response,[2],4.72% (inactive) and 1.78% (inactive)
CCCCCCCC/C=C\CCCCCCCC(=O)O,outcome,[5],inactive
same,Potency,[6],inactive
same,activation,[7],-1.87% (inactive) and 0.641% (inactive)
same,Potency,[8],35.5 µM (active)
same,outcome,[9],inactive
same,outcome,[10],inactive
same,max response,[11],-10.5% (inactive) and 3.78% (inactive)
same,max response,[12],-8.54% (inactive) and -13.9% (inactive)
same,outcome,[13],inactive
CC1=C2[C@@H]([C@H](C)CC[C@H]2/C=C(\C)C(=O)O)[C@H](O)C1,outcome,[5],inactive
same,Potency,[6],inactive
same,activation,[7],1.08% (inactive)
same,max response,[8],-2.98% (inactive)
same,outcome,[14],inactive
same,outcome,[9],inactive
same,outcome,[10],inactive
same,max response,[11],-8.96% (inactive)
same,max response,[12],-12% (inactive)
same,outcome,[13],inactive
O=C(O)CN(CCN(CC(=O)O)CC(=O)O)CC(=O)O,activation,[7],2.06% (inactive) and 1.21% (inactive)
same,max response,[8],2.01% (inactive) and 0.29% (inactive)
same,outcome,[9],inactive
same,max response,[11],14.1% (inactive) and -8.31% (inactive)
same,max response,[12],-9.23% (inactive) and -6.76% (inactive)
same,outcome,[13],inactive
